Experimental data taken from PubChem BioAssay (NCATS).
Records with an inconclusive call do not appear. Activity calls are given as the source filed them. Unless noted, calls follow the shape of the full dose curve.

What was measured:
[1] = qHTS for Inhibitors of the Functional Ribonucleoprotein Complex (vRNP) of Lassa (LASV) Arenavirus: LASV Primary Screen - GLuc reporter signal (AID 1347082; calls by dose curve; tested in HEK293 reporter line; also: nearly all actives have a fitted effect of over 60% in size)
[2] = qHTS for Inhibitors of the Functional Ribonucleoprotein Complex (vRNP) of Lassa (LASV) Arenavirus: Viability assay - alamar blue signal for LASV Primary Screen (AID 1347083; calls by dose curve; tested in HEK293 reporter line; also: nearly all actives have a fitted effect of over 80% in size)
[3] = qHTS for Inhibitors of the Functional Ribonucleoprotein Complex (vRNP) of Lymphocytic Choriomeningitis Arenaviruses (LCMV): Viability assay - alamar blue signal for LCMV Primary Screen (AID 1347085; calls by dose curve; tested in HEK293 reporter line; also: nearly all actives have a fitted effect of over 80% in size)
[4] = biological target: Nucleoprotein (Lymphocytic choriomeningitis virus (strain Armstrong)) (UniProt P09992); assay: qHTS for Inhibitors of the Functional Ribonucleoprotein Complex (vRNP) of Lymphocytic Choriomeningitis Arenaviruses (LCMV): LCMV Primary Screen - GLuc reporter signal (AID 1347086); also: nearly all actives have a fitted effect of over 70% in size
Sequence of Nucleoprotein (Lymphocytic choriomeningitis virus (strain Armstrong)) (P09992 whole entry, looked up): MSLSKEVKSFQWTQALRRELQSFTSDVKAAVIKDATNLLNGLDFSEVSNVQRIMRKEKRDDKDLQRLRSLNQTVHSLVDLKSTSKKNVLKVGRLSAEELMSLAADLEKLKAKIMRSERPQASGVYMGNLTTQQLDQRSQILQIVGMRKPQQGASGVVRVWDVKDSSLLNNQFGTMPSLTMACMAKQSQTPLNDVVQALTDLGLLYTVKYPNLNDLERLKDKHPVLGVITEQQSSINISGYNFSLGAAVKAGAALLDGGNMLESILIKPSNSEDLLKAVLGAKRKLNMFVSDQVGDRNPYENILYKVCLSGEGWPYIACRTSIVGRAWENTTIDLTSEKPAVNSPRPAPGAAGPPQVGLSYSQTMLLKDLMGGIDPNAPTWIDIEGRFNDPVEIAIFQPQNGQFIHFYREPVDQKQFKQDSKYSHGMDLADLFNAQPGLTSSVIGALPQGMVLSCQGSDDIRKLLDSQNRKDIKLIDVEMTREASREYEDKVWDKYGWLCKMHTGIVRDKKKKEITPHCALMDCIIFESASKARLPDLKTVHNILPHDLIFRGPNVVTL

Measured: Potency
Potency is read from the fitted curve at half-maximal effect.

CCNC(=O)Nc1ccc(-c2nc3c(c(N4CCOC[C@H]4C)n2)CCN(C2COC2)C3)cc1
active: [1] 1.93 µM | [2] 1.37 µM | [3] 3.06 µM | [4] 1.53 µM

C[C@]12CCC3C(C[C@@H](O)[C@H]4C[C@@H](O)CC[C@]34C)C1CC[C@@H]2O (stereo not given in full)
inactive: all assays above

O=C1NC(=O)C(Cc2ccc(O)cc2)N1 (stereo not given)
inactive: all assays above

CNc1ncnc2c1ncn2[C@@H]1O[C@H](CO)C(O)[C@H]1O (stereo not given in full)
inactive: all assays above

O=C1c2cc(CO)cc(O)c2C(=O)c2c(O[C@@H]3OC(CO)[C@@H](O)[C@@H](O)[C@@H]3O)cccc21 (stereo not given in full)
inactive: all assays above

COc1cc(=O)n(C)c2c(O)cccc12
inactive: all assays above

CC12C=CC(=O)C=C1CCC1C2C(=O)CC2(C)C(=O)CCC12 (stereo not given)
inactive: all assays above

COc1cc2ccc(=O)oc2cc1O
inactive: all assays above

C/C(=C\COc1ccc2ccc(=O)oc2c1)CC[C@@H](O)C(C)(C)O
inactive: all assays above

O=C(Nc1cc2cc[nH]c2cn1)c1ccccc1
inactive: all assays above

COc1ccc(C(=O)/C=C/c2ccc(O)cc2)c(O)c1CC=C(C)C
inactive: all assays above

C/C1=C\[C@@H](O)C(C(C)C)C(OC(=O)c2ccc(O)cc2)C/C(C)=C/CC1 (stereo not given in full)
inactive: all assays above

COc1ccc([C@@H]2CC(=O)c3c(O)cc(O[C@@H]4OC(CO[C@@H]5OC(C)[C@H](O)[C@@H](O)[C@H]5O)[C@@H](O)[C@H](O)[C@H]4O)cc3O2)cc1O (stereo not given in full)
inactive: all assays above

C/C=C/c1ccc2oc(-c3ccc(O)cc3)c(C)c2c1
inactive: all assays above

Nc1ncnc2c1ncn2[C@H]1O[C@H](CO)[C@@H](O)[C@@H]1O
inactive: all assays above

C[C@@]12CC[C@H]3OC(=O)C=C3C1CC[C@@]13CC(CCC12)[C@](CO)(O[C@H]1O[C@H](CO)[C@@H](O)[C@H](O)[C@H]1O)C3 (stereo not given in full)
inactive: all assays above

CN[C@H]1[C@@H](O[C@@H]2[C@H](O[C@@H]3[C@@H](O)[C@@H](O)[C@@H](N=C(N)N)[C@@H](O)[C@@H]3N=C(N)N)O[C@H](C)[C@@]2(O)C=O)O[C@@H](CO)[C@@H](O)[C@H]1O
inactive: all assays above

O=C(O)C1=CO[C@@H](O[C@@H]2O[C@H](CO)[C@H](O)[C@H](O)[C@H]2O)[C@@H]2C(CO)=CC[C@H]12
inactive: all assays above

Cc1cc(O)cc(O[C@H]2OC(CO)[C@H](O)[C@@H](O)[C@H]2O)c1 (stereo not given in full)
inactive: all assays above

O=Cc1cc2ccccc2o1
inactive: all assays above

C=CCNC1=C2C[C@@H](C)C[C@H](OC)[C@@H](O)[C@@H](C)C=C(C)[C@H](OC(N)=O)[C@@H](OC)C=CC=C(C)C(=O)NC(=CC1=O)C2=O
active: [1] 8.63 µM | [2] 6.85 µM | [3] 15.3 µM | [4] 4.32 µM

COc1c2c(c(C)c3c1C(=O)OC3)O[C@@]1(C)CC[C@@]3(O)C(C)(C)OC(=O)CC[C@]3(C)[C@H]1C2
inactive: all assays above

CC(C)CCOC(=O)CC(C)C
inactive: all assays above

O=C(C=CC=Cc1ccc2c(c1)OCO2)N1CCCCC1
inactive: all assays above

O=c1c(O)c(-c2cc(O)c(O)c(O)c2)oc2cc(O)ccc12
inactive: all assays above

CC(=O)O[C@]1(C(C)=O)CC[C@@H]2[C@@H]3C[C@H](C)C4=CC(=O)CC[C@]4(C)[C@H]3CC[C@@]21C
inactive: all assays above

O=C/C=C/c1ccc(O)cc1
inactive: all assays above

C/C=C(/C)C(=O)O[C@@H]1c2cc3c(c4c2[C@@]2(CO4)C(=O)C(OC)=C(OC)C=C2C[C@@H](C)[C@H]1C)OCO3
inactive: all assays above

COc1ccc2ccc(=O)oc2c1CC(=O)C(C)C
inactive: all assays above

CC(=O)C1CCC2C3CCC4=CC(=O)C=CC4(C)C3CCC12C (stereo not given)
inactive: all assays above

CC(=O)O[C@H]1C2[C@@H](OC(=O)Cc3ccccc3)[C@@H](C)C[C@]2(OC(C)=O)C(=O)/C(C)=C/[C@@H]2[C@H](CC[C@@]13CO3)C2(C)C (stereo not given in full)
inactive: all assays above

COc1cccc2c(=O)c3ccoc3n(C)c12
inactive: all assays above

CCC(C)C(=O)OCCc1ccccc1 (stereo not given)
inactive: all assays above

CC(=O)O[C@H]1C[C@@]2(O)[C@@H](OC(=O)c3ccccc3)C3[C@@](C)([C@@H](O)C[C@H]4OC[C@@]34OC(C)=O)[C@@H](O)[C@H](OC(C)=O)C(=C1C)C2(C)C (stereo not given in full)
inactive: all assays above

CC(=O)O[C@@H]1[C@H]2CC[C@@H]3[C@]1(C[C@@H](OC(C)=O)[C@@]1(O)C([C@@H]4O[C@@H]4C1(C)C)[C@]3(C)O)C[C@@]2(C)O (stereo not given in full)
inactive: all assays above

COc1cc(C)c(C(=O)Oc2cc(C)c(C(=O)O)c(O)c2C)c(O)c1C
inactive: all assays above

COC(=O)C1(Cc2ccc(O)c(CC3OC3(C)C)c2)OC(=O)C(O)=C1c1ccc(O)cc1 (stereo not given)
inactive: all assays above

CCC(C)(O)C(=O)N[C@H]1CCCN1C(=O)/C=C/c1ccccc1 (stereo not given in full)
inactive: all assays above

CC[C@@H](C)[C@@H](O)[C@H](C)C(=O)[C@H](C)/C=C(\C)C[C@H](C)[C@@H]1OC(=O)[C@H]1CC
inactive: all assays above

C=C1CC[C@H](O)C/C1=C/C=C1\CCC[C@]2(C)[C@@H]([C@H](C)CCC(O)C(C)(C)O)CC[C@@H]12 (stereo not given in full)
inactive: all assays above

CCCCCC/C=C/C=O
inactive: all assays above

O=C1CCC[C@H]2[C@@H]3CCCN4CCC[C@H](CN12)[C@H]34
inactive: all assays above

CC(=O)CCC1=C(C)CCCC1(C)C
inactive: all assays above

CC1(C)C=C2[C@H]3CC[C@@H]4[C@@]5(C)CCC(=O)C(C)(C)[C@@H]5CC[C@@]4(C)[C@]3(C)CC[C@@]2(C(=O)O)CC1
inactive: all assays above

COc1ccc(CCNC(=O)/C=C\c2ccccc2)cc1OC
inactive: all assays above

Nc1oc2ccccc2c1C(=O)Cc1ccccc1O[C@@H]1O[C@H](CO)[C@@H](O)[C@H](O)[C@H]1O
inactive: all assays above

COc1cc(OC)c2c(-c3ccccc3)cc(=O)oc2c1
inactive: all assays above

COc1c2c(nc3ccccc13)OC(C(C)(O)COC(C)=O)C2 (stereo not given)
inactive: all assays above

CCCC(=O)OCc1ccccc1
inactive: all assays above

CCCCCCCCCCCCCC/C(C(=O)O)=C(\C)C(=O)O
inactive: all assays above

CC(=O)c1c(O)cccc1O
inactive: all assays above

O=C(O)CCc1ccccc1
inactive: all assays above

CN1CCC[C@H]1CCO[C@](C)(c1ccccc1)c1ccc(Cl)cc1
inactive: all assays above

CC(=O)C1CCC2C3CCC4=CC(=O)C=CC4(C)C3C(=O)CC12C (stereo not given)
inactive: all assays above

C=C1C2C[C@H](O)C(C)(C)[C@@]2(O)[C@H](O)C[C@]23C[C@@](C)(O)[C@H](CC[C@H]12)[C@H]3O (stereo not given in full)
inactive: all assays above

C=C1[C@H]2O[C@H]2[C@@H](OC(C)=O)[C@@]2(C)[C@@H](OC(C)=O)C[C@@H](OC(C)=O)[C@@](C)(O)[C@@H]2[C@@H](OC(C)=O)[C@@]2(O)[C@@H](C)C(=O)O[C@H]2[C@H]1Cl
inactive: all assays above

CC(C)CN(C[C@H](O)[C@H](Cc1ccccc1)NC(=O)O[C@H]1CCOC1)S(=O)(=O)c1ccc(N)cc1
inactive: all assays above

C[C@@H]1C(=O)CC2C(C)(C)CCC[C@]2(C)[C@@]1(O)CCc1ccoc1 (stereo not given in full)
inactive: all assays above

C/C=C1\CN2[C@H]3C[C@@]45c6ccccc6N(C)[C@H]4[C@@H]2CC1C3[C@H]5O (stereo not given in full)
inactive: all assays above

Cc1csc(NC(=O)c2sc3nc4c(c(C(F)(F)F)c3c2N)CCC4)n1
inactive: all assays above
